Test results taken from PubChem BioAssay AID1460 (National Center for Advancing Translational Sciences (NCATS), 2008).
The whole screen tested about 270,000 compounds, of which about 5,800 (2.1%) were called active. Entries that show only a call come without a potency. Not shown: some 16% with an inconclusive outcome. The sample holds actives, similar compounds and a random draw of the others, so the mix is not that of the screen. Calls come from the whole dose curve; as a rule, active = well fitted inhibition curve with a large enough effect; inconclusive = small, poorly fitted or top-dose-only effect; inactive = flat fitted curve, though single readings scatter.

target: Microtubule-associated protein tau (Homo sapiens) (UniProt P10636); assay: qHTS for Inhibitors of Tau Fibril Formation, Thioflavin T Binding; conditions: recombinant tau K18 P301L, heparin-induced fibrillization, ThT fluorescence; series mostly up to 57.4 µM; note: nearly all actives have a fitted effect of over 55% in size
Outline: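 Using a mix of unlabeled (15 uM) and Alexa 594-labeled (0.24 uM) tau K18 P301L, heparin-triggered fibrillization over 6 hr at 37 C was scored by ThT fluorescence.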
Potency is the fitted concentration of half-maximal effect.

Microtubule-associated protein tau (Homo sapiens), sequence (P10636 561-689 P618L limits assumed): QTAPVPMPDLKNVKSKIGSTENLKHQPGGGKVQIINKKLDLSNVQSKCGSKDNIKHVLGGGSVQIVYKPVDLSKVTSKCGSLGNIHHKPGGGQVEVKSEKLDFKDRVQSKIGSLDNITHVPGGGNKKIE

| SMILES | Potency |
| --- | --- |
| O=C(N/N=C\c1ccc(Br)cc1)c1ccc(Cn2cccn2)o1 | inactive |
| CCc1ccc(Sc2cc(C(=O)NCCCOC(C)C)c3ccccc3n2)cc1 | inactive |
| CC(=O)c1ccc(NS(=O)(=O)c2ccc(-c3cc(C)no3)s2)cc1 | inactive |
| CN(Cc1ccccc1)c1ncnc2onc(-c3ccc(F)cc3)c12 | inactive |
| COC(=O)CSc1nc(C)c2ccc(OC)cc2n1 | inactive |
| C[N+](C)(CCCCCC[N+](C)(C)CCCN1C(=O)c2cccc3cccc(c23)C1=O)CCCN1C(=O)c2cccc3cccc(c23)C1=O | inactive |
| Cc1ccc(-c2ccc(/C=N/NC(=O)CN3CCOCC3)o2)cc1[N+](=O)[O-] | 15.8 µM (active) |
| O=C(NCc1ccccc1Cl)c1cccn1-c1nnc(N2CCCCC2)s1 | inactive |
| CCOc1ccc2cc(C#N)c(SCC(=O)OC)nc2c1 | 3.16 µM (active) |
| Cc1cc(C(=O)COC(=O)C2CC2)c(C)n1-c1ccc(F)cc1 | inactive |
| C=CC[n+]1c(-c2ccc(C)cc2)csc1NNC(=O)Nc1ccccc1 | 15.8 µM (active) |
| COc1cccc(C(=O)NCc2ccc3c(c2)CCN3C(=O)c2ccncc2)c1 | inactive |
| CCOC(=O)c1cc(-c2ccccc2)n(-c2cccc(C(=O)Nc3cc(OC)cc(OC)c3)c2)c1C | inactive |
| CCCS(=O)(=O)N1CCC(n2c(C(F)(F)F)nc3cccnc32)CC1 | inactive |
| COc1cc(/C=N/NC(=O)CCc2n[nH]c(=O)[nH]c2=O)ccc1O | inactive |
| COC(=O)c1cc(NC(=O)c2cnc(SC)nc2-c2ccccc2)cc(C(=O)OC)c1 | inactive |
| CNC(=O)CN1C(=O)c2cccnc2Sc2ccccc21 | inactive |
| COC(=O)c1sc(=S)n(-c2ccccc2)c1N | inactive |
| O=C(Nc1cccc(Cl)c1)c1csnn1 | inactive |
| CCOC(=O)C1=NOC(Cn2cc(C(C)=O)c(=O)[nH]c2=O)C1 (stereo not drawn) | inactive |
| Cc1ccc2oc3c(c(=O)c2c1)C(c1ccc([N+](=O)[O-])cc1)N(CCCN1CCOCC1)C3=O (stereo not drawn) | inactive |
| O=[N+]([O-])c1c(NCCO)cc(Sc2nc3ccccc3s2)c2nonc12 | 12.6 µM (active) |
| Cc1cc(C)c2sc(NC(=O)c3ccc(S(=O)(=O)N4CCCC4)cc3)nc2c1 | inactive |
| Cc1ccc(NC(=O)c2oc3ccccc3c2NC(=O)Cc2cccs2)cc1 | inactive |
| O=C1/C(=C\c2cccnc2)CN(Cc2ccccc2)C/C1=C\c1cccnc1 | 14.1 µM (active) |
| Cc1ccc(Cl)cc1N1CCN(S(=O)(=O)c2cc3[nH]c(=O)c(=O)[nH]c3cc2C)CC1 | inactive |
| Cc1cccc(-n2c(=O)c3c(c4cc(C)ccc4n3C)n(CC(=O)Nc3ccccc3Cl)c2=O)c1 | inactive |
| Cc1ccc2c(c1)-c1c(cnn1CC(=O)Nc1ccccc1C#N)CO2 | inactive |
